The nature of assay [1]: compounds binding Alexa647 anti-His antibody – biochemical, small-molecule microarray, 635 nm fluorescence, artefact control for SMM control protein annotation, primary screen (AID 1128).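 Further: score merges feature fluorescence with signal-to-noise for each printed compound spot.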 As to conditions: higher = more signal.
Assay [2] deals with Human papillomavirus type 1a E7 protein (residues 1-88). Description: HPV1a E7 small-molecule binders, primary screen, biochemical, small-molecule microarray, residues 1-88, 635 nm (AID 1129). As to conditions: small-molecule microarray binding, fluorescence 635 nm; higher = more signal.
The target in assay [3] is Focal adhesion kinase 1 (Homo sapiens) (UniProt Q05397). The assay is described as follows: PTK2 protein binding on printed compound slides – biochemical, small-molecule microarray, 635/667 nm fluorescence, BSA, DTT, primary screen (AID 1130).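 Further: composite of spot emission at 667 nm and signal to noise over triplicate slides.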 As to conditions: 635 nm fluorescence, higher = more signal.
Sequence of Focal adhesion kinase 1 (Homo sapiens) (Q05397 whole entry, looked up): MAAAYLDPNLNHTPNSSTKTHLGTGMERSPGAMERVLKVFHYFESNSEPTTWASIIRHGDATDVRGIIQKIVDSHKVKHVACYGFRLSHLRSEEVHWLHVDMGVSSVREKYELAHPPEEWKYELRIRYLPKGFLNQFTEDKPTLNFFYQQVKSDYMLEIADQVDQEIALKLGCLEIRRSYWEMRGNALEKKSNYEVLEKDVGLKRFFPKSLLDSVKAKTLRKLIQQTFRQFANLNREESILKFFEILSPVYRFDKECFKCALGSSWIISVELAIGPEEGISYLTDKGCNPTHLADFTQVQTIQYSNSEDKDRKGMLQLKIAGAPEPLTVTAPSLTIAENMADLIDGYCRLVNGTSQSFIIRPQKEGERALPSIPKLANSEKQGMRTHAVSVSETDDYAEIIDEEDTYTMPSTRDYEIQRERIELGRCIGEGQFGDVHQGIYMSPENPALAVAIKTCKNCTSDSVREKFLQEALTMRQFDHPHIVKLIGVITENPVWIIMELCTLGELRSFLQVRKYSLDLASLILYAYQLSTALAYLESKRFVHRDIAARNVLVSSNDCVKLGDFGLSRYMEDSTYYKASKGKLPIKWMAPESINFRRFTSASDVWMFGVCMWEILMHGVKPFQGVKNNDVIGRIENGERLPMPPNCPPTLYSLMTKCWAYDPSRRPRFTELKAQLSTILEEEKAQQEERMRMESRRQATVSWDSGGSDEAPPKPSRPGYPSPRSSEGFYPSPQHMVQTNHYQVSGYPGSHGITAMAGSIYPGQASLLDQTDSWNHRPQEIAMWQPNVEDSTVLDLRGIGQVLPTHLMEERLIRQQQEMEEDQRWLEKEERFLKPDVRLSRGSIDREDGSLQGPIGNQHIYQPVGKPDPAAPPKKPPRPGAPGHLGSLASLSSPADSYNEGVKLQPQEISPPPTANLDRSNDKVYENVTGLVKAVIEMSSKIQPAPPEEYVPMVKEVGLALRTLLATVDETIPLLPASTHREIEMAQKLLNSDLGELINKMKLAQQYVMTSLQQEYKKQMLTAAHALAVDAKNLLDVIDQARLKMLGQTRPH
The test system of assay [4] is Fibrinogen (Alexa647-labelled). The assay is described as follows: Alexa647-fibrinogen binding to printed small molecules – biochemical, small-molecule microarray, 635/667 nm fluorescence, artefact control for SMM control-protein annotation, profiling panel (AID 1131).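 Further: z-score merges 667 nm fluorescence with per-spot signal-to-noise over triplicate slides.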 As to conditions: fibrinogen-A647 binding fluorescence, higher = more signal.
In assay [5] the target is Follistatin (Homo sapiens) (UniProt P19883). Description: FST protein binding to printed compounds – biochemical, small-molecule microarray, 635/667 nm fluorescence, primary screen (AID 1132). To be noted: 635 nm fluorescence, higher = more signal.
Sequence of Follistatin (Homo sapiens) (P19883 whole entry, looked up): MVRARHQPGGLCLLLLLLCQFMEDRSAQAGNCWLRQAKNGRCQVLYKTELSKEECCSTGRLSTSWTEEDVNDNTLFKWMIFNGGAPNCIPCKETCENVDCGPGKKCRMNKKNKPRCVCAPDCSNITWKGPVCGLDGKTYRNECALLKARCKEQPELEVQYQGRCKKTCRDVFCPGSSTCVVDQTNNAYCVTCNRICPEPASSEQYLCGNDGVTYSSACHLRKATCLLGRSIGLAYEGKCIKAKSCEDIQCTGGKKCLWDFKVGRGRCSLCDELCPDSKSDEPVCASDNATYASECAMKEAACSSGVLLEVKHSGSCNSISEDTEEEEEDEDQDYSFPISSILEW
Assay [6] concerns the target Fibroblast growth factor 2 (Homo sapiens) (UniProt P09038). Description: basic fibroblast growth factor binding to printed compounds – biochemical, small-molecule microarray, 635/667 nm fluorescence, primary screen (AID 1133). As to conditions: FGF2, fluorescence 635/667, higher = more signal.
Assay [7] is described as follows: JC-1 mitochondrial potential readout, lung cancer cells – cell-based, A549, JC-1 fluorescence, basal, 24 h, 100 nL, profiling panel (AID 1138).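 Further: A549 lung adenocarcinoma cells under basal conditions with no added stimulus; test concentration not given here.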 To be noted: higher = more signal.
For assay [8], the system named is Lefty1. The assay is described as follows: Lefty1 protein binding to printed compounds – biochemical, small-molecule microarray, 635/667 nm fluorescence, primary screen (AID 1139). To be noted: fluorescence 635/667, higher = more signal.
In assay [9] the test system is wheat germ agglutinin (Triticum aestivum), Alexa647-labelled. The assay is described as follows: Alexa647-WGA lectin binding to printed small molecules – biochemical, small-molecule microarray, 635/667 nm fluorescence, artefact control for SMM control-protein annotation, profiling panel (AID 1140).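 Further: score merges 667 nm feature emission with signal to noise over triplicate slides.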 To be noted: WGA-A647 binding, 635 nm fluorescence, higher = more signal.

The target in assay [10] is Luciferin 4-monooxygenase (Photinus pyralis) (UniProt P08659). The assay is described as follows: inhibition of purified Photinus pyralis luciferase – biochemical, luminescence, purified enzyme, 2006 set, primary screen (AID 1141).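 Further: cell-free assay with purified firefly luciferase at 100 ng per well in PBS; test concentration not given here.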 As to conditions: purified firefly luciferase, SteadyGlo luminescence, 30 min; higher = more signal, called active from +8 up or from −8 down.
Sequence of Luciferin 4-monooxygenase (Photinus pyralis) (P08659 whole entry, looked up): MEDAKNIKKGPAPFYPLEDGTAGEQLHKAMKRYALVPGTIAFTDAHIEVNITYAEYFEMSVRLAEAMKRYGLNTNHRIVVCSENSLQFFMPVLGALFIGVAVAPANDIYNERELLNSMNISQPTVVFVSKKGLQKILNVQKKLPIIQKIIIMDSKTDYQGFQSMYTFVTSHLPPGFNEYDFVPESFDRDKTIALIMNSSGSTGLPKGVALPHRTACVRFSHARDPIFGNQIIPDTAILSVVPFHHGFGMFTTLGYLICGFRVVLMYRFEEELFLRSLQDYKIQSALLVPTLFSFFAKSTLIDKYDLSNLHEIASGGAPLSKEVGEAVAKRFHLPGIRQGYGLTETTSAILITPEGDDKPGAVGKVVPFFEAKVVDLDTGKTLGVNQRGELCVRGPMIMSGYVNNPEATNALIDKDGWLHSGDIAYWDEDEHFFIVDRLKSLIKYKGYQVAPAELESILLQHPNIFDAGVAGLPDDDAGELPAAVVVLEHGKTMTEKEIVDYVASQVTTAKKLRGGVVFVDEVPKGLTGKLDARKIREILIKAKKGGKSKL

The source made the active and inactive calls.

Sequence of Fibroblast growth factor 2 (Homo sapiens) (P09038 whole entry, looked up): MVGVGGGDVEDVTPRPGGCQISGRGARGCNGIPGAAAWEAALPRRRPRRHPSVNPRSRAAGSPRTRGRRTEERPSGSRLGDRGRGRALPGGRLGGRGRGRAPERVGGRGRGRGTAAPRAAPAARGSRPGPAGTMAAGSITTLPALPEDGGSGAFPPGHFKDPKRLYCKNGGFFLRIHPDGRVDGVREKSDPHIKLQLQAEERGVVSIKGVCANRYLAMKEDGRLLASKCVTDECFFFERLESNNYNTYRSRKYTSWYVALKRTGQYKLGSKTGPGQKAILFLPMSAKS

`COC(=O)C(CC#Cc1ccc2c(c1)[C@]1(C(=O)N2)[C@H](c2ccc(O)cc2)N2[C@H](c3ccccc3)[C@H](c3ccccc3)OC(=O)[C@H]2[C@@H]1C(N)=O)C(=O)OC`: the composite z-score in [1] is -2.69; in [2] it was -1.91; in [3] it was -0.627; in assay [4] it was -1.96; in assay [5] it was -2.01; in assay [6] it was -1.44. The values for the composite z-score in [8] and in assay [9] were -2.6 and -2.35, respectively. In addition, the z-score is 1.42 in assay [7] and -0.899 (inactive) in assay [10].

Turning to `C[N+](C)(C)CCCCCCNC(=O)[C@@H]1C[C@@H]2C(=O)NCC(=O)N2[C@@H]1c1ccc(O)cc1`, the composite z-score in assay [1] is 0.946; in [2], 1.05; in [3], -0.0272; in assay [4] it was 0.49; in assay [5] it was 1.41; in [6], 1.31. Besides, the composite z-score worked out at 1.53 in assay [8] and 0.01 in assay [9]. The figures for the z-score in assay [7] and in assay [10] were -0.779 and 0.584 (inactive), respectively.

For the compound `O=C1OCC=C[C@H]2OC34C=CCN(CCN5CCOCC5)C(=O)[C@H]3N(CCCCCO)C(=O)[C@@H]4[C@@H]12` (stereo not given in full), the composite z-score is 2.23 in assay [1]; -0.277 in [2]; 0.311 in assay [3]; -0.155 in assay [4]; -0.307 in assay [5]; -0.12 in assay [6]. Also, the composite z-score in assay [8] is -0.0262; in assay [9] it was 0.28. The figures for the z-score in [7] and in assay [10] were -0.829 and -0.346 (inactive), respectively.

With `C=C[C@H](C)[C@H](OC(=O)Nc1ccc(SC)cc1)c1ccc(O)c2ccccc12`, the composite z-score in [1] is 0.499; in assay [2], -0.526; in assay [3] it was 0.209; in assay [4] it was -1.35; in assay [5], 1.08; in assay [6] it was 0.162. The composite z-score was 0.192 in assay [8] and -0.341 in [9]. Further, the z-score is -1.51 in [7] and -2.89 (inactive) in [10].

Regarding `COc1ccccc1CN1C(=O)c2ccccc2[C@@H](C(=O)NCC(C)C)[C@@H]1c1ccc(CO)cc1`, the composite z-score in assay [1] is 0.366; in assay [2], 1.18; in [3], 0.088; in assay [4] it was 0.707; in assay [5], 1.23; in [6] it was 1.56. The composite z-score in [8] was -0.632; in [9] it was 0.342. Besides, the figures for the z-score in assay [7] and in assay [10] were 0.163 and -0.836 (inactive), respectively.

`CC(C)[Si](C#C[Si](C(C)C)(C(C)C)C(C)C)(O[C@H](C)c1cn(Cc2cccc(Cl)c2)nn1)C(C)C`: the composite z-score was 0.604 in assay [1]; 1.11 in assay [2]; 0.586 in [3]; 0.715 in assay [4]; 0.396 in assay [5]; 0.67 in assay [6]. The composite z-score in [8] was determined as 0.714; in assay [9], 1.17. The z-score in assay [7] is 2.01; in assay [10], -1.11 (inactive).

For `CC(C)C[C@@H]1NC(=O)[C@@H]2C[C@H](C(=O)NCc3ccc(F)cc3)[C@H](c3ccc(O)cc3)N2C1=O`, the composite z-score amounted to 2.13 in assay [1]; 0.0885 in assay [2]; 0.317 in [3]; 0.248 in assay [4]; 1.34 in assay [5]; 1.91 in assay [6]. Further, the composite z-score in assay [8] is 0.689; in assay [9] it was -0.299. Moreover, the results for the z-score in [7] and in assay [10] were 0.634 and -0.0763 (inactive), respectively.

On to `COc1ccc([Si](C)(C)[C@@H]2[C@@H](CCO)O[C@]3(C(=O)N(Cc4ccccc4)c4ccc(N5C(=O)COc6ccccc65)cc43)[C@H]2C)cc1`, for which the composite z-score is 0.807 in assay [1]; 1.13 in assay [2]; 0.294 in [3]; 0.191 in assay [4]; 0.197 in assay [5]; -0.177 in [6]. In addition, the results for the composite z-score in assay [8] and in assay [9] were 0.351 and 0.622, respectively. Further, the values for the z-score in assay [7] and in assay [10] were -0.081 and 0.806 (inactive), respectively.

Regarding `COCCCNC(=O)[C@]1(Cc2ccccc2CN=[N+]=[N-])N=C(c2ccc(OCCCO)cc2)O[C@@H]1c1ccccc1CN=[N+]=[N-]`, the composite z-score is 2.28 in [1]; 1.2 in assay [2]; 0.11 in assay [3]; 0.954 in assay [4]; 0.701 in [5]; 0.244 in assay [6]. In addition, the composite z-score in assay [8] was -0.449; in [9] it was 1.02. Besides, the figures for the z-score in [7] and in assay [10] were 1.28 and -0.107 (inactive), respectively.

Take `C=C(/C(=C/C[C@@H](OC(=O)c1ccncc1)c1cccc(OCCO)c1)c1cc(C(=O)OC)ccc1OC)C(C)C`: the composite z-score is 1.01 in assay [1]; 1.13 in assay [2]; -0.165 in assay [3]; 0.366 in assay [4]; 0.525 in assay [5]; 1.43 in assay [6]. Also, the composite z-score is 0.879 in assay [8] and 0.487 in assay [9]. Also, the z-score in assay [7] was 4.89; in assay [10] it was -1.88 (inactive).

On to `C=C(COC)/C(=C/C[C@@H](OC(=O)c1ccncc1)c1cccc(OCCO)c1)c1cc(C(=O)OC)ccc1OC`, for which the composite z-score in [1] was 0.0301; in assay [2] it was 0.942; in [3] it was -0.0044; in assay [4], 0.199; in assay [5], 1.42; in [6] it was 2. Moreover, the figures for the composite z-score in [8] and in [9] were 1.63 and 0.181, respectively. For the same compound, the z-score in assay [7] is 1.28; in assay [10] it was -1.11 (inactive).

Consider `CCCC=C(CCC)[C@@H](NS(=O)(=O)CC)c1ccccc1`, for which the composite z-score in assay [1] worked out at 0.365; in [2], 1.18; in [3], 0.655; in assay [4] it was 0.976; in [5], 0.322; in [6], 0.152. The composite z-score is -0.346 in [8] and 0.265 in assay [9]. Besides, the z-score was -1.72 in assay [7] and 2.1 (inactive) in assay [10].

Take `COc1cccc(C[C@H]2C[C@@H](CO[Si](C(C)C)(C(C)C)C(C)C)N3C(=O)[C@]4(C(C)=O)O[C@]23[C@H]2C(=O)N(C)C(=O)[C@H]24)c1`: the composite z-score in assay [1] worked out at 0.786; in assay [2], 1.04; in [3], 0.353; in assay [4], 0.674; in assay [5] it was 0.9; in [6], 0.865. Moreover, the composite z-score came to 1.19 in assay [8] and 0.425 in assay [9]. Besides, the results for the z-score in assay [7] and in assay [10] were 1.51 and 0.216 (inactive), respectively.

Turning to `[N-]=[N+]=NCc1ccccc1C[C@]1(C(=O)NCCN2CCOCC2)N=C(c2ccc(OCCCO)cc2)O[C@H]1c1ccccc1`, the composite z-score in assay [1] is 0.478; in assay [2], 1.22; in [3], 0.378; in [4] it was 1.01; in assay [5], 1.39; in assay [6], 0.473. Further, the figures for the composite z-score in assay [8] and in [9] were 0.649 and 0.556, respectively. The z-score is 1.02 in assay [7] and 0.375 (inactive) in assay [10].

In the case of `OCCCC1=CC(c2cccs2)N(Cc2cccc(OC(F)(F)F)c2)CC1` (stereo not given), the composite z-score in [1] was 0.357; in assay [2], -0.138; in [3], 0.316; in assay [4], -1.42; in assay [5] it was -0.17; in assay [6], -0.546. Moreover, the composite z-score in [8] worked out at 0.226; in [9], 0.771. The z-score in [7] was 0.593; in assay [10], -0.605 (inactive).

The values are drawn from PubChem BioAssay.
